SRC1 inh = SRC1 coactivator transcriptional activity inhibitors, primary screen, cell-based, luminescence; HEK293 GAL4-SRC1 luciferase reporter; actives 0.12% (n = 360,000); inhibition, % at 3.6 µM;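 active = inhibition above the campaign mean plus 3 SD, with each screening campaign given its own cutoff, cut at about 60% in these data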;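 also: 0% = DMSO treated cells and 100% = gossypol at 36 µM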
SRC3 inh = SRC3 coactivator transcriptional activity inhibitors, primary screen, cell-based, luminescence. inhibition, % at 3.6 µM. actives 0.17% (n = 360,000). Nuclear receptor coactivator 3 (Homo sapiens), Q9Y6Q9. HEK293 GAL4-SRC3 luciferase reporter;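 active = inhibition above a per-campaign cutoff, the mean of all compounds plus 3 SD, cut at about 60% in these data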;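 also: 0% = DMSO-treated cells and 100% = gossypol-treated cells at 36 µM; higher means less SRC3-driven luciferase light from the GAL4 reporter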
SRC2 inh = inhibition of GAL4-SRC2 driven luciferase reporter, primary screen, SRC2 inhibitor project, cell-based, luminescence; inhibition, % at 9 µM; actives 0.17% (n = 370,000); AID 651957, 2012; HEK293 GAL4-SRC2 luciferase reporter;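 active = inhibition above the mean inhibition of all tested compounds plus 3 SD, set per campaign, cut at about 52% in these data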;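 also: 0% = DMSO treated cells and 100% = cells given Gossypol at 36 µM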
COUP-TFII inh = NR2F2 transcriptional activity inhibitors, primary screen, cell-based, luciferase reporter, HEK293T, luminescence | HEK293T NGFI-A luciferase reporter | inhibition, % at 8.6 µM | actives 0.7% (n = 370,000) | AID 686940, 2013;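 active = inhibition above a per-plate cutoff, mean inhibition of test wells between control levels plus 3 SD, cut at about 38% in these data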;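 also: cells cotransfected with COUP-TFII expression vector driving the NGFI-A reporter; 0% = median of COUP-TF2 test wells and 100% = reporter-only cells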
Target sequence (P24468 whole entry, looked up): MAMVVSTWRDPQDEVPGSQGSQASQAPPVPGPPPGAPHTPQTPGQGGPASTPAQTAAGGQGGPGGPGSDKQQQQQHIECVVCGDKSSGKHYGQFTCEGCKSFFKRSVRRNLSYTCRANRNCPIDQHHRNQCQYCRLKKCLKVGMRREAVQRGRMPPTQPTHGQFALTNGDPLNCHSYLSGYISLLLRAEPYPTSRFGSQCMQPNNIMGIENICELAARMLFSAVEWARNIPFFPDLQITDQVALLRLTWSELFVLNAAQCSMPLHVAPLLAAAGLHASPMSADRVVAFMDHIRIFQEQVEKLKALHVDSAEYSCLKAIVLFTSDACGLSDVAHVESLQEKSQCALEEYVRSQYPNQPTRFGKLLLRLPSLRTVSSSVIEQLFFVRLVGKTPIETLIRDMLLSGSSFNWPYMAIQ
NR5A2 inv ag = LRH-1 (NR5A2) inverse agonists, primary screen, cell-based, luminescence, HEK293T, StAR-luciferase reporter; Nuclear receptor subfamily 5 group A member 2 (Homo sapiens), O00482; LRH-1 transfected, 24 h; inhibition, % at 3.6 µM; actives 0.13% (n = 360,000); AID 602396, 2012;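 active = inhibition above the mean inhibition of all tested compounds plus 3 SD, cut at about 73% in these data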;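 also: 0% = DMSO wells and 100% = reporter-only cells lacking LRH-1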
VP16 Luc counter = Gal4-VP16 luciferase reporter inhibitors, counter-screen for COUP-TFII antagonist project, cell-based, luminescence, HEK293 | inhibition, % at 8.5 µM | shares compounds with COUP-TFII inh | actives 25% (n = 2,500); in the data active = inhibition above about 13%
NR2F2 inh conf = NR2F2 transcriptional activity inhibitors, confirmation, cell-based, luciferase reporter, HEK293, triplicate; inhibition, % at 8.5 µM; HEK293 NGFI-A luciferase reporter, luminescence; actives 45% (n = 2,500); shares compounds with COUP-TFII inh;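 active = mean inhibition over three repeats above a set limit taken from the earlier primary screen, cut at about 38% in these data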;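 also: 100% = cells given the luciferase reporter alone without the COUP-TF2 vector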
Numbers without * were called inactive; . = not tested or not shown. The list is not random: actives were taken first. Their share in the collection is about 0.84%.

SMILES | SRC1 inh | SRC3 inh | SRC2 inh | COUP-TFII inh | NR5A2 inv ag | VP16 Luc counter | NR2F2 inh conf
COc1ccc(S[C@]2(C(=O)N(C)C)CC(=O)N(C(=O)C3CC3)[C@@H]2c2ccc(OC)cc2)cc1 | . | . | -14.5 | -6.4 | . | . | .
Cc1cc(C)nc(/N=C(\N)Nc2ccc(-c3ccccc3)cc2)n1 | 25.4 | 47.1 | 8.5 | 56.2* | 28.9 | 4.2 | 35.1
Nn1c(SCC(=O)Nc2ccccc2-c2ccccc2)nnc1-c1cc(-c2ccc(F)cc2)n[nH]1 | . | . | -3.0 | -8.6 | . | . | .
Nc1ncnc2c(C3OC(CO)C(O)C3O)scc12 (centres undefined) | 65.6* | 83.9* | 50.9 | 67.0* | 96.2* | 22.2* | 22.7
C#CCOCCOCCOCCNc1nc(N2CCOCC2)nc(N2CCN(C(=O)[C@H](CCC(=O)O)n3cc(C(N)CC(C)C)nn3)CC2)n1 (some centres undefined) | . | . | . | -1.6 | . | . | .
COc1ccc(CCNC(=O)c2cc3c(C)nn(-c4ccccc4)c3s2)cc1OC | . | . | 3.5 | 16.1 | . | . | .
O=[N+]([O-])c1ccc(N2CCN(c3ccc([N+](=O)[O-])cc3CO)CC2)c(CO)c1 | 19.1 | -14.4 | 16.0 | 60.3* | 22.7 | 1.2 | 20.8
C=CCNC(=S)N/N=C/c1ccc(C(F)(F)F)cc1 | 17.2 | 9.7 | 11.5 | 43.2* | 12.3 | -3.0 | 28.3
CN(C)S(=O)(=O)c1ccc(NC(=O)Cc2ccc(S(=O)(=O)N3CCOCC3)s2)cc1 | -17.7 | 11.2 | -0.8 | 3.1 | 2.0 | . | .
CCOc1cc(CCNC(=O)c2cc(-c3ccccc3)c(N3CCOCC3)s2)ccc1OC | . | . | 14.1 | 35.5 | . | . | .
Nn1c(SCC(=O)Nc2ccccc2-c2ccccc2)nnc1-c1cc(-c2ccccc2)n[nH]1 | . | . | 16.4 | 0.3 | . | . | .
O=C(Nc1cccnc1)c1cccc(S(=O)(=O)N2CCc3ccccc32)c1 | 4.5 | -5.7 | 24.5 | 21.8 | 16.3 | . | .
COc1ccc(-c2ocnc2C(=O)NCc2nn(-c3ccccc3)nc2C)cc1 | 25.7 | 18.6 | 27.2 | 60.3* | 15.4 | 3.3 | 40.5*
c1ccc(CCNc2ccnc3cc4ccccc4cc23)cc1 | -1.1 | -7.4 | -17.5 | 65.3* | 1.5 | 15.1* | 58.5*
Cc1ccc(NC(=O)N2CCC(N(C)CCC(C)C)CC2)cc1F | . | . | -2.5 | -5.6 | . | . | .
COc1ccc(-c2csc(NC(=O)C3CCN(c4ncnc5sc(C)c(C)c45)CC3)n2)cc1OC | 79.3* | 60.2 | 22.6 | 56.2* | 18.2 | 12.4 | 87.5*
O=C(NC1CCCC1)c1cc(COc2ccc3ncccc3c2)on1 | 23.6 | 37.2 | . | . | 35.7 | . | .
Cc1ccc(Cn2ccc(NC(=O)c3cc(C4CC4)on3)n2)cc1 | 10.4 | -5.4 | 17.8 | 39.0* | -2.9 | -6.8 | -8.6
COc1ccc(/C=C/c2nc3ccccc3c(=O)o2)cc1 | 60.5 | 60.6 | 77.1* | 78.9* | 50.9 | -24.3 | 0.7
CC1=C(C(=O)OCc2ccc3c(c2)OCO3)C(c2ccccc2OCc2ccccc2)NC(=O)N1 (centres undefined) | 18.6 | 16.8 | 1.3 | 21.5 | 14.2 | . | .
O=C(Nc1nccs1)C1(C(=O)C2CC2)CC(c2ccccn2)=NO1 (centres undefined) | . | . | -36.9 | -0.4 | . | . | .
O=C(N/N=C/c1ccc(OC(F)F)cc1)c1ccc(Br)cc1 | -3.6 | 13.7 | -12.9 | -17.8 | -14.6 | . | .
CCOc1ccc(Nc2nc(NCC3CCCO3)c3ccccc3n2)cc1 (centres undefined) | -6.3 | 1.2 | 8.2 | 59.7* | 0.1 | 4.0 | 42.6*
COc1ccc(C2CC(=O)c3c(C)nc(N4CCN(Cc5ccccc5)CC4)nc3C2)cc1OC (centres undefined) | -3.9 | 13.9 | 22.4 | 61.6* | 14.8 | 8.4 | 39.1*
CCN(CC)S(=O)(=O)c1cc(NC(=O)c2ccc3c(c2)NC(=O)C(C)S3)ccc1C (centres undefined) | -7.2 | 17.4 | 36.1 | 60.6* | 18.2 | 9.0 | 47.2*
SMILES | SRC1 inh | SRC3 inh | SRC2 inh | COUP-TFII inh | NR5A2 inv ag | VP16 Luc counter | NR2F2 inh conf
CCOC(=O)N1CCN(c2ncnc3c2[nH]c2ccc(F)cc23)CC1 | 12.9 | 21.4 | -22.7 | 63.7* | 23.0 | -1.6 | 39.7*
O=C(c1cc(COc2cccc3cnccc23)on1)N1CCCC(CCCO)C1 (centres undefined) | 24.0 | 13.2 | 14.5 | 70.6* | 47.7 | 11.5 | 76.4*
Cc1c(C(=O)NCc2ccc3c(c2)OCCO3)sc(=O)n1Cc1ccc(S(=O)(=O)N(C)C)cc1 | 16.4 | 17.8 | -7.8 | 45.0* | 25.8 | 5.1 | 13.5
COc1ccc(-c2cc(C3CCN(c4ccc(C(C)=O)cc4[N+](=O)[O-])CC3)[nH]n2)cc1 | 7.0 | 19.5 | 27.4 | 41.7* | -12.3 | -2.7 | 19.1
COc1ccc(NC(=O)c2ccc(S(=O)(=O)N(C)c3ccccc3)cc2)cn1 | 5.2 | 1.7 | 12.8 | 41.1* | 1.1 | -1.6 | 15.9
O=C(CN1C(=O)c2ccccc2S1(=O)=O)c1ccc(OC(F)F)cc1 | 35.6 | 12.0 | . | . | 31.3 | . | .
CCCCCc1cc(O)c2c(C)cc(=O)oc2c1 | -2.4 | 17.7 | 7.3 | 41.5* | 2.7 | -20.3 | -3.4
CC1=CC(=O)C(C(C)C)=C/C1=N/OS(=O)(=O)c1ccccc1 | -35.3 | -15.8 | 13.9 | 58.1* | 9.0 | 9.6 | 12.7
C=CCN1[C@H](CC(C)C)COc2cc(F)ccc2S1(=O)=O | . | . | 23.7 | -8.2 | . | . | .
CCCC[C@H]1C2CC(OC(=O)Nc3ccc(C#N)cc3)C(C2)[C@H]2CCCCN21 (some centres undefined) | . | . | -9.2 | -2.5 | . | . | .
Cc1nn(C)c2ncc(C(=O)c3ccccc3O)cc12 | -8.1 | -3.2 | 8.4 | 1.3 | 3.5 | . | .
Cc1nn(C)c(Cl)c1NC(=O)OCc1ccc(Cl)cc1Cl | 11.4 | 24.3 | 33.7 | 53.2* | 28.7 | 4.1 | 31.5
Cn1c(=O)cc(OCCCC(=O)Nc2cc(-c3cn[nH]c3)ccn2)c2ccccc21 | . | . | . | 54.7* | . | 34.7* | 36.5

Source: PubChem
